{
  "source": "PubChem BioAssay (Tox21)",
  "note": "Records with an inconclusive call do not appear. Entries that show only a call come without a potency. Where a structure was tested more than once in an assay, its records may differ in their call. Activity calls are given as the source filed them. The call rests on the fitted dose curve. Potency means the concentration at half of the fitted maximal effect.",
  "data": [
    {"test": "p53 small molecule agonists, cell-based qHTS assay with rat liver microsomes: qHTS cell viability counter screen (AID 1963580); further: nearly all actives have a fitted effect of over 45% in size", "conditions": "p53RE-bla HCT-116 + rat microsomes, ATP viability, 16 h; series mostly up to 66 µM", "excerpt": "National Center for Advancing Translational Sciences [NCATS]\nDivision of Preclinical Innovation [DPI]\nU.S. Environmental Protection Agency [EPA]\nNational Institutes of Environmental Health Sciences [NIEHS]\nNational Toxicology Program [NTP]\nU.S. Food and Drug Administration [FDA]\np53, a tumor suppressor protein, is activated following cellular insult, including DNA damage and other cellular stresses. The activation of p53 regulates cell fate by inducing DNA repair, cell cycle arrest, apoptosis, or cellular senescence. The activation of p53, therefore, is a good indicator of DNA damage and other cellular stresses. The CellSensor p53RE-bla HCT-116 cell line contains a stably integrated beta-lactamase reporter gene under control of the p53 response elements. The activation of the reporter gene under culture conditions can be detected by fluorescence intensity. This cell line was used to screen the Tox21 10K compound library in the condition of presence of rat liver microsomes and to identify agonists that activate the p53 signaling pathway after in vitro metabolic activation (Ooka et al., Archive of Toxicology 96:1975-1987, 2022). The cytotoxicity of the Tox21 compound library against the p53 RE-bla HCT-116 cell line was tested in parallel by measuring the intra cellular ATP content in the same wells.\nTox21 Assay Protocol Summary:\nThe p53RE-bla cells were dispensed at 4,000cells/3ul/well in 1536-well black-clear bottom plates. After the assay plates were incubated at 37 C, 5% CO2 incubator for 5 hours, 23 nL of compounds dissolved in DMSO, positive controls or DMSO only was transferred to the assay plate. Following compound addition, 3 uL of rat liver microsomes (Molecular Toxicology, Boone, NC) at final concentration of 0.5 mg/mL and 1uL of B-Nicotinamide adenine dinucleotide 2'-phosphate (NADPH) at final concentration of 0.5 mg/mL were transferred to the assay plate. The plates were incubated at 37 C for 16 hours. 1 uL of LiveBLAzer detection mixture was added to each well and the plates were incubated at room temperature in the dark for 2 h. Fluorescence intensity at 460 and 530 nm emission and 405 nm excitation were measured by an Envision plate reader. For cell viability readout that measures cytotoxicity, 4 ul/well of CellTiter-Glo reagent was added into the assay plates using a Flying Reagent Dispenser. After 30 min incubation at room temperature, the luminescence intensity in the plates was measured using a ViewLux plate reader.", "values": [
      {"smiles": "CCn1c2ccccc2c2cc(N)ccc21", "Potency": "inactive"},
      {"smiles": "O=C1CCCC1", "Potency": "inactive"},
      {"smiles": "Cc1ccccc1C=O", "Potency": "inactive"},
      {"smiles": "O=C(O)CCCCC(=O)O", "Potency": "inactive"},
      {"smiles": "O=Nc1ccc(O)cc1", "Potency": "inactive"},
      {"smiles": "NCCCCCCN", "Potency": "inactive"},
      {"smiles": "CN(C)C(=O)Nc1ccc(Cl)c(Cl)c1", "Potency": "inactive"},
      {"smiles": "CCCCOC(=O)c1ccc(O)cc1", "Potency": "inactive"},
      {"smiles": "c1ccc2[nH]c(-c3cscn3)nc2c1", "Potency": "inactive"},
      {"smiles": "O=C(O)c1ccc(C(=O)O)cc1", "Potency": "inactive"},
      {"smiles": "CC[N+](CC)(CC(=O)Nc1c(C)cccc1C)Cc1ccccc1", "Potency": "inactive"},
      {"smiles": "O=c1ccc2ccccc2o1", "Potency": "inactive"},
      {"smiles": "Nc1ncnc2nc[nH]c12", "Potency": "inactive"},
      {"smiles": "O=C1O[C@H](CO)[C@@H](O)[C@H](O)[C@H]1O", "Potency": "inactive"},
      {"smiles": "CC(C)(Oc1ccc(C2CC2(Cl)Cl)cc1)C(=O)O", "note": "(stereo not given)", "Potency": "inactive"},
      {"smiles": "CCCCCCCC(=O)OCC(COC(=O)CCCCCCC)OC(=O)CCCCCCC", "Potency": "inactive"},
      {"smiles": "O=C(O)CN(CC(=O)O)CC(=O)O", "Potency": "inactive"},
      {"smiles": "O=C1CCC(N2C(=O)c3ccccc3C2=O)C(=O)N1", "note": "(stereo not given)", "Potency": "inactive"},
      {"smiles": "OC[C@@H](O)[C@H](O)[C@H](O)[C@@H](O)CO", "Potency": "inactive"},
      {"smiles": "OCCOCCOCCOCCO", "Potency": "inactive"},
      {"smiles": "O=c1[nH]cc(F)c(=O)[nH]1", "Potency": "47.5 µM (active) and inactive"},
      {"smiles": "COC(=O)CCCCC(=O)OC", "Potency": "inactive"},
      {"smiles": "O=C1OC(c2ccc(O)cc2)(c2ccc(O)cc2)c2ccccc21", "Potency": "inactive"},
      {"smiles": "O=S1(=O)CCCO1", "Potency": "inactive"},
      {"smiles": "CS(=O)(=O)c1ccc([C@@H](O)[C@@H](CO)NC(=O)C(Cl)Cl)cc1", "Potency": "inactive"},
      {"smiles": "CCN1CCCC1=O", "Potency": "inactive"},
      {"smiles": "CCOC(N)=O", "Potency": "inactive"},
      {"smiles": "C=C(C)C1CC=C(C)C(OC(C)=O)C1", "note": "(stereo not given)", "Potency": "inactive"},
      {"smiles": "CCCCC/C=C\\C/C=C\\CCCCCCCC(=O)OC", "Potency": "inactive"},
      {"smiles": "O=C1C(N(CO)C(=O)NCO)N(CO)C(=O)N1CO", "note": "(stereo not given)", "Potency": "inactive"},
      {"smiles": "CCc1ccc(O)cc1", "Potency": "inactive"},
      {"smiles": "CCCCC(=O)O", "Potency": "inactive"},
      {"smiles": "CN(C)CCOC(C)(c1ccccc1)c1ccccn1", "note": "(stereo not given)", "Potency": "inactive"},
      {"smiles": "CC(=O)Nc1ccc(C(=O)O)cc1", "Potency": "inactive"},
      {"smiles": "Cc1ccc([N+](=O)[O-])cc1N", "Potency": "inactive"},
      {"smiles": "COc1ccc([N+](=O)[O-])cc1N", "Potency": "inactive"},
      {"smiles": "O=CCc1ccccc1", "Potency": "inactive"},
      {"smiles": "NC(=S)NNC(N)=S", "Potency": "inactive"},
      {"smiles": "O=C1C(c2[nH]c3ccccc3c2O)=Nc2ccccc21", "Potency": "inactive"},
      {"smiles": "Cc1ncc([N+](=O)[O-])n1CCO", "Potency": "inactive"}
    ]}
  ]
}
